Composite z-score and z-score data for 16 molecules are collected here from PubChem BioAssay.

The subject of assay [1] is Plasmodium falciparum Sir2 (PF13_0152, Sir2A). The assay can be described thus: Plasmodium falciparum Sir2A binding compounds – biochemical, small-molecule microarray, 635 nm fluorescence, primary screen (AID 1098).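 Also: score merges spot fluorescence intensity with its signal-to-noise ratio.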 To be noted: fluorescence 635 nm, higher = more signal.
A short description of assay [2]: probe aDKK1 binding to arrayed compounds – biochemical, biotinylated probe, 635/667 nm fluorescence, primary screen (AID 1099).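 Also: score merges 667nm spot fluorescence with signal to noise across triplicate slides; reference of the scale not given here.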 The note with it: small-molecule microarray, higher = more signal.
A short description of assay [3]: probe aCHRDL2 binding to arrayed compounds – biochemical, biotinylated probe, 635/667 nm fluorescence, primary screen (AID 1100). To be noted: small-molecule microarray, higher = more signal.
Assay [4] is described as follows: change in splice reporter luminescence, either direction, cell-based, HEK293, spliceosome inhibition project, primary screen (AID 1101).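 Also: HEK293 cells carrying a splicing-competent luciferase reporter gene; test concentration not given here.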 The note with it: HEK293 splicing luciferase reporter, 24 h, higher = more signal, called active from +8 up or from −8 down. (A reporter such as luciferase makes a cellular process visible.)
Assay [5] addresses Fibroblast growth factor 10 (Homo sapiens) (UniProt O15520). The assay can be described thus: compounds binding fibroblast growth factor 10 – biochemical, small-molecule microarray, 635 nm fluorescence, primary screen (AID 1102). To be noted: FGF10 binding, fluorescence 635 nm, higher = more signal.
Assay [6] deals with glycogen synthase kinase-3 (GSK3A per assay name; protocol says GSK3B). Put plainly: compounds binding glycogen synthase kinase-3 – biochemical, small-molecule microarray, 635 nm fluorescence, GSK3A, primary screen (AID 1103). Also: the record names both GSK3A and GSK3B. To be noted: fluorescence 635 nm, higher = more signal.
The target of assay [7] is Epidermal growth factor receptor (Homo sapiens) (UniProt P00533). The assay can be described thus: compounds binding epidermal growth factor receptor – biochemical, small-molecule microarray, 635 nm fluorescence, primary screen (AID 1104).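 Also: score merges 667 nm emission intensity with spot signal to noise over triplicate slides.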 The note with it: EGFR binding, higher = more signal.
The target in assay [8] is Follistatin-related protein 3 (Homo sapiens) (UniProt O95633). The assay can be described thus: compounds binding follistatin-related protein 3 – biochemical, small-molecule microarray, 635 nm fluorescence, primary screen (AID 1105).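 Also: score merges emission near 667 nm and signal to noise per printed spot across three slides.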 To be noted: FSTL3 binding, higher = more signal.
Assay [9] deals with Dickkopf-related protein 1 (Homo sapiens) (UniProt O94907). The assay can be described thus: small molecules binding DKK1 protein – biochemical, small-molecule microarray, 635 nm fluorescence scan, primary screen (AID 1106).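 Also: score merges emission near 667 nm with signal to noise over three replicate slides.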 The note with it: higher = more signal.
Assay [10] relates to Inhibin beta A chain (activin A). The assay can be described thus: small molecules binding activin A – biochemical, small-molecule microarray, 635 nm fluorescence scan, primary screen (AID 1107).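 Also: mouse activin A protein probed at 4.33 µg/mL on printed slides; score merges bound-protein fluorescence near 667 nm with spot signal-to-noise.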 The note with it: INHBA, higher = more signal.

Molecules are shown by their SMILES. Activity calls are given as the source filed them.

Sequence of Dickkopf-related protein 1 (Homo sapiens) (O94907 whole entry, looked up): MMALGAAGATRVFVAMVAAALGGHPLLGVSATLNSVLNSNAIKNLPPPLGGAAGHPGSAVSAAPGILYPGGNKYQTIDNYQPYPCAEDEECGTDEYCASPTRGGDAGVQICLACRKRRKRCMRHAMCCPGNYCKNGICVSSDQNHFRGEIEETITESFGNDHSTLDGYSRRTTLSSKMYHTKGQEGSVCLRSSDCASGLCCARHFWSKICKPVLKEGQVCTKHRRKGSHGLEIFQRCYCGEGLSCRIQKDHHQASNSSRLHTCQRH
Sequence of Fibroblast growth factor 10 (Homo sapiens) (O15520 whole entry, looked up): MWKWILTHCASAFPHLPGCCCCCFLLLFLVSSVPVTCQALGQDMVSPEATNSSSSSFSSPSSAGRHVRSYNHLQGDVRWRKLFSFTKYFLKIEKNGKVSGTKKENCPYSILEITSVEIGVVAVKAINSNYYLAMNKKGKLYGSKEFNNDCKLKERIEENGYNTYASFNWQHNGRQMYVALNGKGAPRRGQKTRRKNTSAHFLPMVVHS
Sequence of Follistatin-related protein 3 (Homo sapiens) (O95633 whole entry, looked up): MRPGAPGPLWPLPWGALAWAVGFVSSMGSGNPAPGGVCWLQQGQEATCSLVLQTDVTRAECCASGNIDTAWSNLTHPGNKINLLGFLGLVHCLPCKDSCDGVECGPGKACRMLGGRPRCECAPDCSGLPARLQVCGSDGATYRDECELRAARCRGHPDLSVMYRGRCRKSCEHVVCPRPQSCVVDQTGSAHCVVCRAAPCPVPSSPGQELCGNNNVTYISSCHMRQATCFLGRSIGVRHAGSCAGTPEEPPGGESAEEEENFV
Sequence of Epidermal growth factor receptor (Homo sapiens) (P00533 whole entry, looked up): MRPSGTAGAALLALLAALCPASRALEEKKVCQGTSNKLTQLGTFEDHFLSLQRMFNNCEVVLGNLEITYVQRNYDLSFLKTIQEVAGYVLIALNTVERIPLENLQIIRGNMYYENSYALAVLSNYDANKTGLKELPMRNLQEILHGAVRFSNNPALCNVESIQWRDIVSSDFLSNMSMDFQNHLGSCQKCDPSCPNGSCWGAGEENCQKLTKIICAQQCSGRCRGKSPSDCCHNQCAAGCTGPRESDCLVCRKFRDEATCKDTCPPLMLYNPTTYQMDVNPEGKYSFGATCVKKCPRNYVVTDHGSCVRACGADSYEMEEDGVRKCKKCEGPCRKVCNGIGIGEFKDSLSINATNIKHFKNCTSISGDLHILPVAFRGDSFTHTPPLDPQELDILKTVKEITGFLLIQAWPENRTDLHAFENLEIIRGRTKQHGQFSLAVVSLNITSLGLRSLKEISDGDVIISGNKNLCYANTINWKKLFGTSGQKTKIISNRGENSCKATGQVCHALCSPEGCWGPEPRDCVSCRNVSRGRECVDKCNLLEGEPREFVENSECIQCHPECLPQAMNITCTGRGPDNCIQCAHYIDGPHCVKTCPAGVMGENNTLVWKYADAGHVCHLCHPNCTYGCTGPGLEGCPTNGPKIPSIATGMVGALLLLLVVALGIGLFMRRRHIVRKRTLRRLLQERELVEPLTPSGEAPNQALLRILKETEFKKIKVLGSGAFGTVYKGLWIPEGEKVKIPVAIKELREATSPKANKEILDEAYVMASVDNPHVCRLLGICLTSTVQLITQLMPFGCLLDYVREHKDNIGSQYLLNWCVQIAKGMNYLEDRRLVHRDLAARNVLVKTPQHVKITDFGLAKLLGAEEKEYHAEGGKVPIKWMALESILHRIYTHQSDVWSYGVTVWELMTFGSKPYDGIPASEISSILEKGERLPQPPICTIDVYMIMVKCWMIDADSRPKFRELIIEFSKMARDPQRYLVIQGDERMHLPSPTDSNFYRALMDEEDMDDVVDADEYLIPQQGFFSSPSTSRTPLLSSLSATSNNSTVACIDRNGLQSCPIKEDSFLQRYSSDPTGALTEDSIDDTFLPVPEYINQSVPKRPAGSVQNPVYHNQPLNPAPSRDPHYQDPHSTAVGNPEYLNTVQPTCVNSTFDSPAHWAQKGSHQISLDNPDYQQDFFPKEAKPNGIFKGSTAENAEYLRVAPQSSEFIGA

On to `COCCOC(=O)N1C(=O)[C@@]2(c3cc(C#CCC(C(=O)OC)C(=O)OC)ccc31)[C@H](c1ccc(O)cc1)N1[C@H](c3ccccc3)[C@H](c3ccccc3)OC(=O)[C@H]1[C@@H]2C(=O)N1CCc2cc(OC)c(OC)cc2C1`, for which the composite z-score in assay [1] is 1.21; in [2], -0.149; in assay [3] it was 0.131; in assay [5], 1.09; in assay [6] it was 1.08; in assay [7], 0.294. Further, the composite z-score in [8] was 0.728; in assay [9] it was 0.384; in assay [10], 0.0348. In addition, the z-score in assay [4] is 0.0333 (inactive).
For `CC(C)N1C(=O)[C@@]2(Cc3ccccc31)c1ccccc1C(=O)N(Cc1ccccc1C(F)(F)F)[C@H]2c1ccc(CO)cc1`, the composite z-score in assay [1] was 1.73; in assay [2] it was 0.444; in [3] it was -0.756; in assay [5], 0.178; in [6], 0.366; in assay [7], 0.0355. In addition, the composite z-score in [8] is 1.39; in assay [9], 1.08; in [10] it was 0.66. In addition, in [4], the z-score is -0.352 (inactive).
Regarding `C=C(CC1([C@@H](NP(=O)(c2ccccc2)c2ccccc2)[C@H]2C[C@@H]2CCCC)CC1)c1cccc(OC)c1`, the composite z-score in assay [1] is -0.167; in assay [2], 0.91; in assay [3], 1.15; in assay [5], 0.158; in assay [6], -0.3; in assay [7] it was -0.28. Further, the composite z-score is 0.463 in assay [8], -1.14 in assay [9] and 1.03 in [10]. For the same molecule, the z-score in assay [4] is -2.52 (inactive).
As for `Cc1ccc(S[C@]2(C(=O)NC(C)C)CC(=O)N(Cc3ccccc3)[C@@H]2c2ccc(CO)cc2I)cc1`, the composite z-score in [1] was 0.984; in assay [2], 0.498; in assay [3], 1.27; in assay [5] it was -0.284; in assay [6], -0.683; in [7] it was -1.27. In addition, the results for the composite z-score in [8], in assay [9] and in [10] were -0.911, -2.57 and 1.01, respectively. In addition, the z-score in [4] is -0.328 (inactive).
As to `COc1ccc(CCNC(=O)[C@@H]2c3ccccc3C(=O)N(Cc3cc(F)cc(C(F)(F)F)c3)[C@H]2c2ccc(CO)cc2)cc1`, the composite z-score in assay [1] worked out at 0.181; in assay [2], 1.89; in [3], 0.877; in assay [5], 0.12; in [6], 0.765; in assay [7], 0.321. Further, the composite z-score in [8] is 1.1; in assay [9] it was 0.157; in [10], 1.08. Further, the z-score in assay [4] is -0.267 (inactive).
Turning to `Cc1ccc(S[C@]2(C(=O)NC(C)C)CC(=O)N(Cc3ccccc3)[C@@H]2c2ccc(CO)cc2)cc1`, the composite z-score in assay [1] was 0.0089; in assay [2] it was 0.108; in assay [3] it was 0.915; in assay [5], -1.18; in assay [6], -1.34; in assay [7] it was -1.01. Besides, the composite z-score is -0.363 in assay [8], -1.51 in assay [9] and 0.159 in assay [10]. Further, in assay [4], the z-score was -0.538 (inactive).
With `COc1ccc([Si](C)(C)[C@@H]2[C@@H](CC(=O)N3CCC[C@H]3CO)O[C@]3(C(=O)N(Cc4cccc(N5C(=O)c6cccc7cccc5c67)c4)c4ccccc43)[C@H]2C)cc1`, the composite z-score is 1.22 in assay [1]; -0.164 in assay [2]; 0.0325 in assay [3]; 0.415 in assay [5]; 0.0816 in assay [6]; 0.192 in [7]. Moreover, the composite z-score in assay [8] was determined as 0.402; in [9] it was 0.655; in [10] it was 0.608. In addition, the z-score in [4] was -0.134 (inactive).
`[N-]=[N+]=NCc1ccccc1[C@H]1OC(c2ccc(OCCCO)cc2)=N[C@@]1(CCS(=O)(=O)c1ccccc1)C(=O)NCCN1CCOCC1`: the composite z-score in [1] came to 1.51; in [2], 0.667; in [3] it was 1.12; in assay [5] it was 1.38; in assay [6], 0.844; in assay [7] it was 0.135. Besides, the composite z-score in [8] was determined as 0.698; in [9], 0.0689; in assay [10] it was 0.914. The z-score in [4] is -0.757 (inactive).
Regarding `CCCCCN1CC=CC23O[C@@H]4/C=C\CCCOC(=O)C4[C@H]2C(=O)N(CCO)[C@@H]3C1=O` (stereo not given in full), the composite z-score in assay [1] was 1.14; in assay [2], -0.132; in assay [3], 0.107; in assay [5] it was -0.412; in assay [6], 0.45; in assay [7], -0.356. Also, the composite z-score in assay [8] was -0.338; in [9], -0.0986; in assay [10], 1.14. The z-score in [4] is -1.83 (inactive).
Consider `O=C(NCCN1CCOCC1)[C@@H]1c2ccccc2C(=O)N(CC23CC4CC(CC(C4)C2)C3)[C@H]1c1ccc(CO)cc1`, for which the composite z-score in assay [1] came to 1.13; in [2], 0.253; in assay [3] it was 0.789; in [5] it was 1.33; in assay [6] it was 1.32; in assay [7] it was 0.634. Also, the composite z-score in [8] was found to be 1.21; in assay [9] it was 0.0037; in assay [10] it was 0.471. Moreover, in assay [4], the z-score was 0.507 (inactive).
As for `COc1ccc(C(=O)Nc2ccc(CN3C(=O)[C@@]4(O[C@@H](CC(=O)N(CCO)Cc5ccccc5)[C@H]([Si](C)(C)c5ccc(OC)cc5)[C@H]4C)c4ccccc43)cc2)cc1`, the composite z-score in [1] was 0.901; in [2] it was -0.0966; in [3], -0.351; in assay [5], 0.201; in [6], -0.185; in assay [7], 0.7. In addition, the composite z-score in assay [8] worked out at 0.335; in assay [9], 0.502; in assay [10], 0.432. Besides, the z-score in assay [4] is -1.78 (inactive).
Consider `CC(CO)N1C(=O)[C@@H]2[C@H]3C(=O)OCC=C[C@H]3OC23C=CCN(c2ccc4ccccc4c2)C(=O)[C@@H]13` (stereo not given in full), for which the composite z-score in [1] was -0.893; in assay [2], -0.0682; in assay [3], 0.725; in assay [5] it was -0.916; in assay [6], -1.56; in [7], -1.64. Further, the composite z-score in assay [8] is -1.66; in [9], -1.83; in assay [10], -1.18. The z-score in assay [4] is 0.445 (inactive).
For `CCCC=C(CCC)[C@@H](NC(=O)c1ccc(C(=O)OC)cc1)c1ccc(C(=O)OC)cc1`, the composite z-score in [1] is -0.427; in assay [2], 0.816; in assay [3] it was 0.48; in assay [5], -0.363; in [6], -0.197; in assay [7], -0.195. Further, the composite z-score in assay [8] was -0.0762; in assay [9] it was -0.158; in assay [10], 0.804. For the same molecule, in assay [4], the z-score was -1.32 (inactive).
With `C#CCN(C(=O)OC(C)(C)C)[C@H](CO)c1ccccc1`, the composite z-score was -0.223 in [1]; -0.331 in [2]; -0.601 in assay [3]; 0.286 in assay [5]; 0.419 in assay [6]; 0.258 in [7]. Further, the composite z-score was -0.0195 in assay [8], 0.226 in assay [9] and -0.415 in assay [10]. For the same molecule, the z-score in [4] is 0.234 (inactive).
Turning to `COc1ccc([Si](C)(C)[C@H]2[C@H](CC(=O)N3CCC[C@H]3CO)O[C@@]3(C(=O)N(C)c4c(Br)cc(C)cc43)[C@@H]2C)cc1`, the composite z-score amounted to 1.91 in assay [1]; 0.94 in assay [2]; 0.244 in [3]; 1.5 in assay [5]; 1.32 in assay [6]; 0.775 in assay [7]. In addition, the composite z-score in assay [8] came to 1.16; in assay [9] it was 1.08; in assay [10], 1.34. Besides, the z-score in assay [4] is 0.00593 (inactive).
Take `C=CCOC(=O)[C@@H]1[C@H]2C(=O)O[C@H](c3ccccc3)[C@H](c3ccccc3)N2[C@H](c2ccc(OCCOC(=O)[C@H]3C[C@H]4C(=O)N[C@@H](CCCCN(C)C)C(=O)N4[C@H]3c3cccc(OCCO)c3)cc2)[C@@]12C(=O)Nc1ccccc12`: the composite z-score is 0.938 in assay [1]; 0.342 in [2]; 0.707 in [3]; -0.515 in assay [5]; 0.602 in assay [6]; -0.632 in assay [7]. Moreover, the composite z-score was -0.335 in assay [8], -0.679 in assay [9] and 0.0981 in assay [10]. The z-score in [4] is 0.0554 (inactive).
